This excerpt belongs to a sample that is enriched for the strongest signals.
B1: Onconase (Rana pipiens), P22069 (protein)
chain: QDWLTFQKKHITNTRDVDCDNIMSTNLFHCKDKNTFIYSRPEPVKAICKGIIASKNVLTTSEFYLSDCNVTSRPCKYKLKKSTNKFCVTCENQAPVHFVGVGSC
B2: Hip/Pap (Homo sapiens), Q06141 (protein)
chain: MLPPMALPSVSWMLLSCLMLLSQVQGEEPQRELPSARIRCPKGSKAYGSHCYALFLSPKSWTDADLACQKRPSGNLVSVLSGAEGSFVSSLVKSIGNSYSYVWIGLHDPTQGTEPNGEGWEWSSSDVMNYFAWERNPSTISSPGHCASLSRSTAFLRWKDYNCNVRLPYVCKFTD

Assays:
Test in all cases: glycan array binding signal (z-score within array); higher = stronger binding
Conditions in all cases: glycan notation: IUPAC condensed, linker removed
[1] = biological target: Fuc(a1-3)[Gal(b1-4)]GlcNAc(b1-4)Gal(b1-4)[Fuc(a1-3)]GlcNAc
How it was run: (§1)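 Glycan array binding is given as a within-array Z-score, which can be read as non-binding when negative. The arrays, 3228 of them, came from the Consortium for Functional Glycomics database and were retained only where the protein sequence was available. Z-scores were averaged across arrays of the same protein sequence at different concentrations or buffers and across linkers.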

Gal(a1-2)Gal = biological target: Gal(a1-2)Gal
How it was run: as §1

Gal(b1-2)Gal = biological target: Gal(b1-2)Gal
How it was run: as §1

[2] = biological target: Gal(b1-3)[Fuc(a1-4)]GlcNAc
How it was run: as §1

[3] = biological target: Gal(b1-4)GlcNAc(b1-3)Gal(b1-4)[Fuc(a1-3)]GlcNAc(b1-3)Gal(b1-4)[Fuc(a1-3)]GlcNAc
How it was run: as §1

Gal3S(b1-4)Glc6S = biological target: Gal3S(b1-4)Glc6S
How it was run: as §1

Gal6S(b1-4)Glc6S = biological target: Gal6S(b1-4)Glc6S
How it was run: as §1

Glc(b1-6)Glc = biological target: Glc(b1-6)Glc
How it was run: as §1

[4] = biological target: GlcNAc(b1-2)Gal(b1-3)GlcNAc
How it was run: as §1

GlcNAc(b1-3)GalNAc = biological target: GlcNAc(b1-3)GalNAc
How it was run: as §1

[5] = biological target: Neu5Ac(a2-3)Gal(b1-4)GlcNAc(b1-3)Gal(b1-4)[Fuc(a1-3)]GlcNAc
How it was run: as §1

[6] = biological target: Neu5Ac(a2-6)Gal(b1-4)GlcNAc
How it was run: as §1

[7] = biological target: Neu5Ac(a2-8)Neu5Ac(a2-8)Neu5Ac(a2-8)Neu5Ac(a2-3)[GalNAc(b1-4)]Gal(b1-4)Glc
How it was run: as §1

[8] = biological target: Neu5Ac9Ac(a2-6)Gal(b1-4)GlcNAc
How it was run: as §1

[9] = biological target: Neu5Gc(a2-3)Gal(b1-3)[Fuc(a1-4)]GlcNAc
How it was run: as §1

[10] = biological target: Gal(b1-3)[GlcNAc(b1-6)]GalNAc
How it was run: as §1

[11] = biological target: Gal(b1-4)GlcNAc(b1-3)Gal(b1-4)GlcNAc(b1-3)Gal(b1-4)GlcNAc
How it was run: as §1

Gal3S(b1-4)Glc = biological target: Gal3S(b1-4)Glc
How it was run: as §1

Gal6S(b1-4)Glc = biological target: Gal6S(b1-4)Glc
How it was run: as §1

Glc(a1-4)Glc = biological target: Glc(a1-4)Glc
How it was run: as §1

[12] = biological target: GlcNAc(b1-2)Gal(b1-3)GalNAc
How it was run: as §1

Man(a1-2)Man(a1-3)Man = biological target: Man(a1-2)Man(a1-3)Man
How it was run: as §1

[13] = biological target: Man(a1-2)Man(a1-3)[Man(a1-2)Man(a1-6)]Man
How it was run: as §1

[14] = biological target: Neu5Ac(a2-3)Gal(b1-3)[Neu5Ac(a2-3)Gal(b1-4)]GlcNAc
How it was run: as §1

[15] = biological target: Neu5Ac(a2-3)[GalNAc(b1-4)]Gal(b1-4)GlcNAc
How it was run: as §1

[16] = biological target: Neu5Ac(a2-3)[Neu5Ac(a2-6)]GalNAc
How it was run: as §1

Row | Binder | glycan array binding signal (z-score) [1] | glycan array binding signal (z-score) (Gal(a1-2)Gal) | glycan array binding signal (z-score) (Gal(b1-2)Gal) | glycan array binding signal (z-score) [2] | glycan array binding signal (z-score) [3] | glycan array binding signal (z-score) (Gal3S(b1-4)Glc6S) | glycan array binding signal (z-score) (Gal6S(b1-4)Glc6S) | glycan array binding signal (z-score) (Glc(b1-6)Glc) | glycan array binding signal (z-score) [4] | glycan array binding signal (z-score) (GlcNAc(b1-3)GalNAc) | glycan array binding signal (z-score) [5] | glycan array binding signal (z-score) [6] | glycan array binding signal (z-score) [7] | glycan array binding signal (z-score) [8] | glycan array binding signal (z-score) [9] | glycan array binding signal (z-score) [10] | glycan array binding signal (z-score) [11] | glycan array binding signal (z-score) (Gal3S(b1-4)Glc) | glycan array binding signal (z-score) (Gal6S(b1-4)Glc) | glycan array binding signal (z-score) (Glc(a1-4)Glc) | glycan array binding signal (z-score) [12] | glycan array binding signal (z-score) (Man(a1-2)Man(a1-3)Man) | glycan array binding signal (z-score) [13] | glycan array binding signal (z-score) [14] | glycan array binding signal (z-score) [15] | glycan array binding signal (z-score) [16]
1 | B1 | 1.21 | 3.22 | 2.63 | -0.553 | 2.54 | -0.281 | 0.598 | 0.027 | -0.449 | -0.84 | -0.671 | 0.51 | 2.71 | -0.006 | 1.6 |  |  |  |  |  |  |  |  |  |  | 
2 | B2 |  |  |  |  |  |  |  | 0.091 |  |  |  |  |  |  |  | -0.159 | -0.173 | 0.278 | -0.162 | 0.806 | -0.099 | -0.027 | 0.58 | 0.71 | -0.173 | -0.168
